Source: PubChem (National Center for Advancing Translational Sciences (NCATS))
This is a sample that favours compounds with a hit; in the whole collection about 9.2% have one here.
ELG1 genotoxic: qHTS screen for small molecules that induce genotoxicity in human embryonic kidney (HEK293T) cells expressing luciferase-tagged ELG1. HEK293T ELG1-luciferase reporter, luminescence, 16 h. AID 504466, 2011. Potency, µM (series often up to 46 µM), actives largely listed as activators. actives 1.3% (n = 330,000); further: nearly all actives have a fitted effect of over 60% in size
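HEK293T cells expressing luciferase-tagged ELG1 were exposed to compound or DMSO vehicle for 16 hr at 37 °C and 5% CO2. Luciferase activity was then measured with ONE-Glo after 30 min at room temperature.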
NPC1 prom act: qHTS Assay for NPC1 Promoter Activators. Huh7 NPC1 promoter luciferase reporter, 24 h. Potency, µM (titrated, usually from 9.22 µM), actives largely listed as activators. AID 485313, 2010. actives 2.4% (n = 320,000); further: nearly all actives have a fitted effect of over 60% in size
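Huh7 cells stably carrying NPC1 promoter–luciferase, plated in Opti-MEM with 10% FBS for 2 h, were exposed to compound in DMSO for 24 h at 37 °C; luciferase reagent was added for 10 min and luminescence read.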
FLuc counter: qHTS profiling assay for firefly luciferase inhibitor/activator using purifed enzyme and Km concentrations of substrates (counterscreen for miR-21 project); Luciferin 4-monooxygenase (Photinus pyralis), P08659; purified FLuc, Km substrates, luminescence inhibition; Potency, µM (titrated, usually from 57.5 µM), actives largely listed as inhibitors; actives 6.9% (n = 360,000); AID 588342, 2011; further: nearly all actives have a fitted effect of over 55% in size
Target sequence (P08659 whole entry, looked up): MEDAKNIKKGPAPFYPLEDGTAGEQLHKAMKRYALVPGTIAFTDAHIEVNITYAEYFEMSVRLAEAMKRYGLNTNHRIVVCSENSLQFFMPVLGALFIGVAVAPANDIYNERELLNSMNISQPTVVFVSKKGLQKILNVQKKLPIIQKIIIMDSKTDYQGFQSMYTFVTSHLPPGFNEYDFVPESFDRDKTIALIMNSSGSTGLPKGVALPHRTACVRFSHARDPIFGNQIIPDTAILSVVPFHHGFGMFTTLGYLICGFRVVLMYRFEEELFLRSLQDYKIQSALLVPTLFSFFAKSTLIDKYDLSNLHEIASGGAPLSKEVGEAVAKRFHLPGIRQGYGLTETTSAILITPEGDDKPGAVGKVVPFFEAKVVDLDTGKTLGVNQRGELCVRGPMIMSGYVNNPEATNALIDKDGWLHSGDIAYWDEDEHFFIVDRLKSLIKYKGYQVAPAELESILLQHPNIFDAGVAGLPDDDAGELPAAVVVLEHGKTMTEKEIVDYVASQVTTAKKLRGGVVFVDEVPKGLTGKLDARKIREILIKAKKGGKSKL
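Biochemical qHTS of compounds, final roughly 60 µM downward over six points, against 10 nM purified firefly luciferase using Km concentrations of substrates (10 uM D-luciferin, 10 uM ATP) in Tris acetate pH 7.5 buffer; luminescence output.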
ELG1 repair inh: qHTS screen for small molecules that inhibit ELG1-dependent DNA repair in human embryonic kidney (HEK293T) cells expressing luciferase-tagged ELG1; HEK293T ELG1-luciferase reporter, luminescence, 16 h; DNA damage induced by 5-fluorouridine; Potency, µM (top dose mostly 46.1 µM), most hits filed as inhibitors; actives 2.3% (n = 330,000); AID 504467, 2011; further: nearly all actives have a fitted effect of over 55% in size
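Overnight (16 hr) co-exposure of 2,000 cells/well to 5-fluorouridine and compound at 37 °C preceded detection. Luciferase was quantified via ONE-Glo luminescence; loss of signal denotes inhibition.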
SMN2 splice up: qHTS Assay for Enhancers of SMN2 Splice Variant Expression. HEK293 SMN2-luciferase splicing reporter, luminescence, 30-36 h. Potency, µM (top dose mostly 46.1 µM), actives largely listed as activators. actives 2.8% (n = 210,000). AID 1458, 2008; further: nearly all actives have a fitted effect of over 55% in size
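qHTS luciferase splicing reporter: luminescence rises when SMN2 exon 7 is included in transfected HEK293 cells. Compound exposure lasted 30-36 h at 37C, with 4.5 mM final sodium butyrate as control, followed by a ONE-Glo read.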
Rab9 prom act: qHTS Assay for Rab9 Promoter Activators | Huh7 Rab9 promoter-luciferase reporter, luminescence, 24 h | Potency, µM (highest dose often 9.22 µM), most hits filed as activators | actives 2.8% (n = 320,000); further: nearly all actives have a fitted effect of over 60% in size
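Huh7 reporter line, Rab9 promoter upstream of luciferase. Compound exposure 24 h at 37 °C in reduced-serum medium with 10% FBS. Read-out: luminescence.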
Numbers stand for hits. The call rests on the fitted dose curve; in most records, active means well fitted curve in the direction sought with a large enough effect; inconclusive means small, poorly fitted or top-dose-only effect, or another doubt; inactive means no such curve, though single readings can be large; an effect the other way counts as inactive or inconclusive.

O=C(O)/C=C/C(=O)Nc1ccc(N2CCOCC2)nc1N1CCOCC1 was read as ELG1 genotoxic inactive, NPC1 prom act inactive, FLuc counter inconclusive, ELG1 repair inh inactive and Rab9 prom act inactive.
`Cc1cccn2c(=O)c(/C=C(\C#N)c3nc4ccccc4s3)c(Oc3ccc(Br)cc3)nc12` gave FLuc counter inactive and SMN2 splice up inactive.
Screening O=C(NC1CC1)C1CCN(C2CCN(C(=O)c3c(F)cccc3Cl)CC2)CC1 returned ELG1 genotoxic inactive, NPC1 prom act inactive, FLuc counter inactive, ELG1 repair inh inactive and Rab9 prom act inactive.
For COC(=O)c1ccccc1NC(=S)NC(=O)c1ccc2c(c1)OCO2 the results were ELG1 genotoxic inactive, NPC1 prom act inactive, FLuc counter inactive, ELG1 repair inh inactive and Rab9 prom act inactive.
For c1ccc(SCc2nc(-c3ccncc3)no2)cc1 the results were ELG1 genotoxic 15µM, NPC1 prom act 4µM, FLuc counter 17µM, ELG1 repair inh inconclusive, SMN2 splice up 11µM and Rab9 prom act inconclusive.
Screening Cn1c(=NC(=O)COc2ccccc2)sc2cccc(F)c21 returned ELG1 genotoxic inconclusive, NPC1 prom act 3.55µM, FLuc counter inconclusive, ELG1 repair inh inconclusive and Rab9 prom act 1.78µM.
Screening O=C(Cn1cnc2c(cnn2-c2ccc(F)cc2)c1=O)N1CCN(c2ccccc2F)CC1 returned ELG1 genotoxic inactive, NPC1 prom act inactive, FLuc counter inactive, ELG1 repair inh 18.4µM, SMN2 splice up inactive and Rab9 prom act inactive.
`CCCCCC(=O)Nc1cccc(C2=NOC3(C2)C[C@@H](C(N)=O)N(C(=O)c2cc([N+](=O)[O-])cc([N+](=O)[O-])c2)C3)c1` (stereo partly drawn) gave ELG1 genotoxic inactive, NPC1 prom act inactive, FLuc counter inconclusive, ELG1 repair inh inactive and Rab9 prom act inactive.
COC(=O)c1cccc(NC(=S)NCc2ccco2)c1 was read as ELG1 genotoxic inactive, NPC1 prom act inactive, FLuc counter inconclusive, ELG1 repair inh inactive, SMN2 splice up inactive and Rab9 prom act inactive.
Screening O=[N+]([O-])c1cccc(N/N=C/c2cccc(O)c2O)c1 returned ELG1 genotoxic inconclusive, NPC1 prom act inactive, FLuc counter 15µM, ELG1 repair inh inconclusive, SMN2 splice up inconclusive and Rab9 prom act inactive.
COCCOC(=O)N/C=C\c1nc2ccccc2c(=O)[nH]1 was read as ELG1 genotoxic inactive, NPC1 prom act inactive, FLuc counter inconclusive, ELG1 repair inh inactive, SMN2 splice up inactive and Rab9 prom act inactive.
For COc1ccc(C(=O)N=c2sccn2C)cc1 the results were ELG1 genotoxic inconclusive, NPC1 prom act inconclusive, FLuc counter 17µM, ELG1 repair inh inconclusive, SMN2 splice up inconclusive and Rab9 prom act inconclusive.
Screening CCN=c1scc(C)n1/N=C/c1ccsc1 returned ELG1 genotoxic inconclusive, NPC1 prom act 3.2µM, FLuc counter 17µM, ELG1 repair inh inconclusive, SMN2 splice up inconclusive and Rab9 prom act 3.2µM.
`O=C(CSc1nncs1)Nc1ccc2c(c1)OCCO2` gave ELG1 genotoxic 15µM, NPC1 prom act inconclusive, FLuc counter inconclusive, ELG1 repair inh inconclusive, SMN2 splice up inactive and Rab9 prom act inconclusive.
Screening C=C(C)COc1ccc(-c2nc(N)ncc2Oc2ccc(OC)cc2)c(O)c1 returned ELG1 genotoxic inactive, NPC1 prom act inactive, FLuc counter inactive, ELG1 repair inh inactive, SMN2 splice up inactive and Rab9 prom act inactive.
For CCN(CC)C(=O)c1ccc(NS(=O)(=O)c2ccc3[nH]c(=O)[nH]c3c2)cc1 the results were ELG1 genotoxic inactive, NPC1 prom act inactive, FLuc counter inactive, ELG1 repair inh 18.3µM and Rab9 prom act inactive.
`CCOC(=O)N1CCN(C(=O)CSCC(=O)Nc2nc(-c3ccc4c(c3)OCO4)cs2)CC1` gave ELG1 genotoxic inactive, NPC1 prom act inconclusive, FLuc counter inconclusive, ELG1 repair inh inconclusive and Rab9 prom act inconclusive.
Cc1c(NC(=O)c2ccc3c(c2)OCO3)cccc1-c1nc2ccccc2s1 was read as ELG1 genotoxic inactive, NPC1 prom act inactive, FLuc counter 3.4µM, ELG1 repair inh inactive, SMN2 splice up inactive and Rab9 prom act inactive.
